# Test results reported in the supplement of paper PMC8975748.
# Structures can show the parent of a compound that is named as a salt.
# Experiments:
# [1] = tested on: Saccharomyces cerevisiae BY4741 SeMeCo community; assay: z-score of subpopulation abundance vs DMSO median, subpopulation auxotrophic for M; higher = larger share of this subpopulation than in DMSO controls; conditions: 10 µM; 24 h; SM minimal medium; subpopulation (auxotrophy): M
# Outline: (§1)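 Automated confocal microscopy of paraformaldehyde-fixed cells was used to follow a Saccharomyces cerevisiae BY4741 community carrying four plasmids, each restoring one auxotrophy and encoding a distinct fluorescent protein. The community was pre-grown overnight to OD600 1.0, diluted to 0.3, and added at 70 µl to 384-well plates acoustically predosed with library drugs (10 µM final) for 24 h of growth in minimal SM medium. Single-auxotroph fluorescent strains set thresholds and autofluorescence correction, and each subpopulation's abundance was scored as a z-score against the vehicle-well median.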
# [2] = tested on: Saccharomyces cerevisiae BY4741 SeMeCo community; assay: z-score of subpopulation abundance vs DMSO median, subpopulation auxotrophic for L; higher = larger share of this subpopulation than in DMSO controls; conditions: 10 µM; 24 h; SM minimal medium; subpopulation (auxotrophy): L
# Outline: as §1
# [3] = tested on: Saccharomyces cerevisiae BY4741 SeMeCo community; assay: z-score of subpopulation abundance vs DMSO median, subpopulation auxotrophic for H; higher = larger share of this subpopulation than in DMSO controls; conditions: 10 µM; 24 h; SM minimal medium; subpopulation (auxotrophy): H
# Outline: as §1
# [4] = tested on: Saccharomyces cerevisiae BY4741 SeMeCo community; assay: z-score of subpopulation abundance vs DMSO median, subpopulation auxotrophic for LU; higher = larger share of this subpopulation than in DMSO controls; conditions: 10 µM; 24 h; SM minimal medium; subpopulation (auxotrophy): LU
# Outline: as §1
# [5] = tested on: Saccharomyces cerevisiae BY4741 SeMeCo community; assay: z-score of subpopulation abundance vs DMSO median, subpopulation auxotrophic for LM; higher = larger share of this subpopulation than in DMSO controls; conditions: 10 µM; 24 h; SM minimal medium; subpopulation (auxotrophy): LM
# Outline: as §1
# [6] = tested on: Saccharomyces cerevisiae BY4741 SeMeCo community; assay: z-score of subpopulation abundance vs DMSO median, subpopulation auxotrophic for HM; higher = larger share of this subpopulation than in DMSO controls; conditions: 10 µM; 24 h; SM minimal medium; subpopulation (auxotrophy): HM
# Outline: as §1
# [7] = tested on: Saccharomyces cerevisiae BY4741 SeMeCo community; assay: z-score of subpopulation abundance vs DMSO median, subpopulation auxotrophic for UM; higher = larger share of this subpopulation than in DMSO controls; conditions: 10 µM; 24 h; SM minimal medium; subpopulation (auxotrophy): UM
# Outline: as §1
# [8] = tested on: Saccharomyces cerevisiae BY4741 SeMeCo community; assay: z-score of subpopulation abundance vs DMSO median, subpopulation auxotrophic for HL; higher = larger share of this subpopulation than in DMSO controls; conditions: 10 µM; 24 h; SM minimal medium; subpopulation (auxotrophy): HL
# Outline: as §1
# [9] = tested on: Saccharomyces cerevisiae BY4741 SeMeCo community; assay: z-score of subpopulation abundance vs DMSO median, subpopulation auxotrophic for HLU; higher = larger share of this subpopulation than in DMSO controls; conditions: 10 µM; 24 h; SM minimal medium; subpopulation (auxotrophy): HLU
# Outline: as §1
# [10] = tested on: Saccharomyces cerevisiae BY4741 SeMeCo community; assay: z-score of subpopulation abundance vs DMSO median, subpopulation auxotrophic for HLM; higher = larger share of this subpopulation than in DMSO controls; conditions: 10 µM; 24 h; SM minimal medium; subpopulation (auxotrophy): HLM
# Outline: as §1
# [11] = tested on: Saccharomyces cerevisiae BY4741 SeMeCo community; assay: z-score of subpopulation abundance vs DMSO median, subpopulation auxotrophic for HUM; higher = larger share of this subpopulation than in DMSO controls; conditions: 10 µM; 24 h; SM minimal medium; subpopulation (auxotrophy): HUM
# Outline: as §1
# [12] = tested on: Saccharomyces cerevisiae BY4741 SeMeCo community; assay: z-score of subpopulation abundance vs DMSO median, subpopulation auxotrophic for HLUM; higher = larger share of this subpopulation than in DMSO controls; conditions: 10 µM; 24 h; SM minimal medium; subpopulation (auxotrophy): HLUM
# Outline: as §1
# [13] = tested on: Saccharomyces cerevisiae BY4741 SeMeCo community; assay: z-score of prototroph abundance vs DMSO median; higher = larger share of this subpopulation than in DMSO controls; conditions: 10 µM; 24 h; SM minimal medium; subpopulation (auxotrophy): Prototroph
# Outline: as §1
# [14] = tested on: Saccharomyces cerevisiae BY4741 SeMeCo community; assay: z-score of subpopulation abundance vs DMSO median, subpopulation auxotrophic for U; higher = larger share of this subpopulation than in DMSO controls; conditions: 10 µM; 24 h; SM minimal medium; subpopulation (auxotrophy): U
# Outline: as §1
# [15] = tested on: Saccharomyces cerevisiae BY4741 SeMeCo community; assay: z-score of subpopulation abundance vs DMSO median, subpopulation auxotrophic for HU; higher = larger share of this subpopulation than in DMSO controls; conditions: 10 µM; 24 h; SM minimal medium; subpopulation (auxotrophy): HU
# Outline: as §1
# [16] = tested on: Saccharomyces cerevisiae BY4741 SeMeCo community; assay: z-score of subpopulation abundance vs DMSO median, subpopulation auxotrophic for LUM; higher = larger share of this subpopulation than in DMSO controls; conditions: 10 µM; 24 h; SM minimal medium; subpopulation (auxotrophy): LUM
# Outline: as §1
Structure (SMILES),z-score of subpopulation abundance [1],z-score of subpopulation abundance [2],z-score of subpopulation abundance [3],z-score of subpopulation abundance [4],z-score of subpopulation abundance [5],z-score of subpopulation abundance [6],z-score of subpopulation abundance [7],z-score of subpopulation abundance [8],z-score of subpopulation abundance [9],z-score of subpopulation abundance [10],z-score of subpopulation abundance [11],z-score of subpopulation abundance [12],z-score of prototroph abundance [13],z-score of subpopulation abundance [14],z-score of subpopulation abundance [15],z-score of subpopulation abundance [16]
CO/N=C(\C(=O)N[C@@H]1C(=O)N2C(C(=O)O)=C(CSC(=O)c3ccco3)CS[C@H]12)c1csc(N)n1 [Ceftiofur],-0.46,-0.31,0.28,0.54,-0.51,-0.13,0.79,0.39,-0.05,0.23,0.28,0.07,–,–,–,–
CCCN[C@H]1CCc2nc(N)sc2C1 [Pramipexole dihydrochloride],-0.32,-0.42,–,-0.61,-0.39,-0.31,0.32,0.19,-0.24,-0.79,0.52,0,0.25,-0.06,0,–
C=CCN1CCCC1CNC(=O)c1cc2nn[nH]c2cc1OC (configuration not stated) [Alizapride HCl],-0.5,0.16,-0.87,0.9,-0.39,-0.31,0.58,-0.36,0.1,-0.44,0,0.23,–,0.74,0.88,0.44
C[C@]1(COc2ccc(N3CCC(Oc4ccc(OC(F)(F)F)cc4)CC3)cc2)Cn2cc([N+](=O)[O-])nc2O1 [Delamanid],-0.38,1.53,0.86,0.18,0.45,0,-0.53,0.9,0.12,0.05,-0.19,0.08,–,-0.77,-0.43,–
CCOC(=O)C1=C(C)NC(C)=C(C(=O)OC)C1c1cccc([N+](=O)[O-])c1 (configuration not stated) [Nitrendipine],-0.21,-1.96,-0.06,-0.48,-1.23,-0.08,0.62,–,-0.48,-0.87,0.52,–,0.18,1.29,1.51,-1.36
CC(=O)C1C(=O)C=C(C)OC1=O (configuration not stated) [Sodium dehydroacetate],0.37,1.59,–,2.06,0.56,0.2,–,0.4,1.27,0.13,-0.21,1.61,–,1.63,0.24,–
O=C(Nc1cc(Cl)cc(Cl)c1O)c1c(O)c(Cl)cc(Cl)c1Cl [Oxyclozanide],-2.38,-0.21,-2.53,-0.32,-0.51,-2.11,-1.83,1.03,-0.55,0.96,-0.71,2.05,2.11,-0.91,–,-0.27
Nc1nc(O)c2ncn(CCC(CO)CO)c2n1 [Penciclovir],-0.61,-0.31,0.22,0.58,–,0.31,–,-0.26,-0.33,-0.62,0.59,-0.97,–,0.53,0.29,-0.73
CN(C)c1ccc(O)c2c1C[C@H]1C[C@H]3[C@H](N(C)C)C(=O)C(C(N)=O)=C(O)[C@@]3(O)C(=O)C1=C2O [Minocycline HCl],0.32,-0.03,–,0.63,0.75,-0.22,0.25,0.73,0.06,0.31,-0.12,0.19,-0.28,0.78,–,0.3
CC(C)(O/N=C(\C(=O)N[C@@H]1C(=O)N2C(C(=O)[O-])=C(C[n+]3ccccc3)CS[C@H]12)c1csc(N)n1)C(=O)O [Ceftazidime],-0.44,-0.23,0.63,-0.93,-0.09,-0.26,0.27,0.02,0.34,-0.39,0.14,–,–,-0.24,0.43,0.05
C=CC(C)(O)CCC=C(C)C (configuration not stated) [Linalool],0.32,-0.24,-0.37,0.53,-0.19,-0.25,0.7,-0.47,-0.06,-0.24,-0.24,-0.32,-0.57,1.02,–,-0.39
C1N2CN3CN1CN(C2)C3 [Methenamine],0.26,-0.63,0.28,-0.57,0.49,–,0.8,-0.01,-0.02,0.4,0.39,-0.16,-0.97,0.59,0.2,0.29
Cc1nccn1CC1CCc2c(c3ccccc3n2C)C1=O (configuration not stated) [Ondansetron Hydrochloride Dihydrate],0.38,-0.38,-0.54,-0.34,-0.17,–,0.75,-0.09,-0.6,-0.48,0.55,-0.23,0.12,–,–,-0.16
CN(C)CCC=C1c2ccccc2C(C)(C)c2ccccc21 [Melitracen hydrochloride],-0.28,-0.61,-1.7,-0.8,-0.58,–,-0.21,-1.23,-1.72,-1.11,-0.78,-0.56,1,-0.05,-0.73,–
C[N+](C)(C)CCOC(=O)CCC(=O)OCC[N+](C)(C)C [Succinylcholine Chloride Dihydrate],1.02,-0.65,-0.95,-1.48,0.01,–,0.5,–,-0.97,-0.3,-0.03,0.02,0.17,0.38,-0.93,–
